Assay outcomes as filed in PubChem BioAssay.
Rows were chosen to be rich in hits. Some 4.1% of all compounds tested hit in one or more screens of this group.
DAX1 inh-1 = blocks DAX1 repression of SF-1 activated StAR promoter. 370,000 compounds, 1.1% hits. HEK293T StAR-luciferase reporter, SF-1/DAX-1 repression relief. inhibition, % at 6.8 µM;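 active = inhibition above the mean over all tested compounds plus 3 SD, cut at about 3.6% in these data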;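 note: 0% = DAX-1 cells with DMSO and 100% = cells lacking DAX-1 with DMSO; higher inhibition means more luminescence from relief of DAX-1 repression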
hcDAF12 agonist = H. contortus DAF-12 activation, primary screen. HEK293 hcDAF-12 lit1-tk-luc reporter, luminescence; 0% DMSO, 100% Δ7-dafachronic acid. activation, % at 6.8 µM. 370,000 compounds, 1.4% hits;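 active = activation above the mean of all tested compounds plus 3 SD, cut at about 5.5% in these data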;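 note: 100% = response to 3 µM Δ7-dafachronic acid high control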
DAX1 inh-2 = inhibitors of human orphan nuclear receptor DAX1 (NR0B1). P51843. HEK293 Gal4-DAX1 luciferase reporter, luminescence. inhibition, % at 6.75 µM. 340,000 compounds, 0.99% hits. AID 504766;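 active = inhibition above the mean over all tested compounds plus 3 SD, cut at about 4.2% in these data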;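 note: 0% = DAX1-transfected cells with DMSO and 100% = empty-vector control cells with DMSO; inhibition shows as a rise in luminescence from relieved DAX1 repression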
hgDAF12 agonist = activates the H. glycines DAF-12 receptor ligand-binding domain | HEK293 GAL4-hgDAF12 UAS-luciferase reporter, agonist luminescence; normalized to butyrate control | activation, % at 6.8 µM | 370,000 compounds, 1.8% hits | AID 687014;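 active = activation above a cutoff set at the mean of all screened compounds plus 3 SD, cut at about 10% in these data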;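 note: 0% = DMSO wells and 100% = sodium butyrate wells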
ssDAF-12 act = activators of S. stercoralis DAF-12 nuclear receptor | HEK293 ssDAF-12/GRIP1 lit1-tk-luc reporter, luminescence; % of 3 µM dafachronic acid response | activation, % at 6.8 µM | 370,000 compounds, 1% hits | AID 652126;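 active = activation above the mean over all tested compounds plus 3 SD, cut at about 0.9% in these data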;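 note: 0% = DMSO-only wells and 100% = 3 µM delta7-dafachronic acid wells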
hgDAF12 conf = hgDAF-12 agonism, confirmation assay | shares compounds with hgDAF12 agonist | HEK293 GAL4-hgDAF12 luciferase reporter, agonist mode; percent of butyrate response | activation, % at 6.8 µM | 3,300 compounds, 80% hits | AID 743050;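 active = mean activation over triplicate wells above the hit cutoff derived from the earlier primary screen, cut at about 11% in these data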;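 note: 0% = DMSO low control and 100% = 2 mM sodium butyrate high control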
LXRb DAF12 ctr = activates human LXR-beta, counter-screen for DAF-12 agonists | shares compounds with hgDAF12 agonist | HEK293 Gal4-LXR luciferase reporter, 24 h | activation, % at 6.8 µM | 3,300 tested, under 10 active | AID 743051;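 active = mean activation of the triplicate above a set limit carried over from the primary screen, none filed active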
Target sequence (P55055 whole entry, looked up, the tested form may be a part): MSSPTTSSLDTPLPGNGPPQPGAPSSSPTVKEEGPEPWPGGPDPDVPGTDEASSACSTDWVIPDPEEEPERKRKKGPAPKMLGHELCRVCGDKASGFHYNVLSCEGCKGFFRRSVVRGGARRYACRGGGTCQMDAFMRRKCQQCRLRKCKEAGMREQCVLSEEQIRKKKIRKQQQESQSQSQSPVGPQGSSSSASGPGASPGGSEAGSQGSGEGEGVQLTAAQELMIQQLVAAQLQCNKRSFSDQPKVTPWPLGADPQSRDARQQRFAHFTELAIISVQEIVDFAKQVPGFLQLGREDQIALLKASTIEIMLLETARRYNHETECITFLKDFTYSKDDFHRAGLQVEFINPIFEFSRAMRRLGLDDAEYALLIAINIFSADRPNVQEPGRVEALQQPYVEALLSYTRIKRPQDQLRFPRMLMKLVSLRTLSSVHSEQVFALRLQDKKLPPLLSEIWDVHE
Active calls of the source: *; . = not tested or not shown.

SMILES	DAX1 inh-1	hcDAF12 agonist	DAX1 inh-2	hgDAF12 agonist	ssDAF-12 act	hgDAF12 conf	LXRb DAF12 ctr
CC1CC(C)CN(CCCNC(=O)c2ccc3nc(N4CCOCC4)sc3c2)C1 (configuration not stated)	0	-1	0	-1	-2	.	.
O=C(Nc1ccccc1O)c1ccc(Cl)cc1	2	5.8*	4.4*	22*	1.3*	29*	0
COC(=O)[C@]12C[C@H](CC(=O)N3CCC(c4ccccc4)CC3)C(=O)N(Cc3cccc4ccccc34)C1=C[C@H](C(C)(C)C)O[C@@H]2C	-1	-2	.	3	-2	.	.
C/C(=N\NC(=O)c1nn(C)c(C)c1Br)c1cccc(NC(=O)c2ccc(F)cc2)c1	4.1*	5	3	17*	0	5	0
O=C(NCc1ccccc1)c1cc(-c2cccc(O)c2)on1	2	0	0	18*	0	12*	0
O=C(CNC(=O)c1ccccc1F)NCc1cccnc1	0	-2	2	3	-1	.	.
CCCC(=O)Nc1nc2ccc(OCC)cc2s1	3	1	0	17*	0	15*	0
Cc1ccc(-c2cn(-c3ccccc3)c(=S)[nH]2)cc1C	1	6.2*	4	20*	0	14*	1
O=C(Nc1cccnc1Cl)c1cccnc1Cl	0	-1	0	0	-2	.	.
CC1CCc2c(sc(NC(=O)C3CCCO3)c2C#N)C1 (configuration not stated)	3	1	2	20*	-1	10*	1
Clc1c(CSc2nc3ccccc3o2)nc2sccn12	4.1*	5	3	24*	1	20*	1
O=C(/C=C/c1ccc(Br)cc1)NC1CCCCCC1	0	1	3	5	-1	.	.
Cc1ccc(C(=O)Nc2cc3c(cc2Cl)OCCCO3)cc1	2	4	3	17*	1	13*	0
C/C(=N/N=C1/NC(=O)CC(C(=O)Nc2ccccc2)S1)c1cccs1 (configuration not stated)	0	0	-1	13*	-1	0	0
Cc1ccc(/C=C/C(=O)N2CCCC(C)C2)cc1 (configuration not stated)	4.4*	3	0	15*	1.2*	14*	1
O=C(COC(=O)c1ccc(Cl)nc1)Nc1ccc2c(c1)CCC2	1	-1	0	1	-1	.	.
COc1ccc(C=C(C(=O)c2ccccc2)C(=O)c2ccccc2)cc1	2	1	.	14*	-1	11*	0
CN1C(=O)C(c2cn(C)c3ccccc23)(c2cn(C)c3ccccc23)c2ccccc21	-1	-2	.	4	0	.	.
COc1ccc(CNC(=O)c2cc(-c3ccc(OC)c(OC)c3)on2)cc1	-1	-2	0	-2	-1	.	.
COc1cc2c(cc1/C=C/C(=O)O)OC(C)C2 (configuration not stated)	0	-1	0	0	-1	.	.
CCOC(=O)C1CCN(C(=O)CSc2ccc(Cl)cc2)CC1	0	-2	0	2	-1	.	.
O=C(NCCc1ccccc1)Nc1ccc2c(c1)OCO2	3	3	2	16*	1	17*	1
Cc1nnsc1-c1c(C(=O)N2CCOCC2)c(C)nn1-c1ccccc1	0	0	0	1	-1	.	.
CCN(CC)c1ccc(NC(=O)c2ccccc2F)cc1	2	5.6*	0	14*	1	21*	1
COc1ccc(CCNC(=O)c2ccc(N(C)S(=O)(=O)c3ccc(C)cc3)cc2)cc1	-1	-2	-1	-3	-1	.	.
Cc1cc(O)cc(=O)n1-c1ccc(OC(F)F)cc1	0	-1	.	0	-1	.	.
C/C(=N\NC(=O)c1ccc(C)cc1C)c1ccc(-n2ccnc2)cc1	1	3	0	14*	-1	0	0
O=C(NCc1cccs1)c1cc(-c2ccc(O)cc2)on1	3	4	5.7*	15*	-1	18*	1
Clc1cccc(Cl)c1CSc1cc2c(nn1)-c1ccccc1CC2	-1	-1	-1	-1	-1	.	.
